{
  "source": "the supplement of paper PMC12636033",
  "note": "± gives the standard deviation of the averaged measurements. In all, about 33,000 sequences were measured (“E-score (rank enrichment, -0.5 to 0.5)”: median about -0.0068, highest 2% from about 0.24 on). Only a selection was taken, and the highest values are over-represented in it overall.",
  "data": [
    {"tested_on": "muMax20 (Max(13-93) K31hArg/K57hArg, M65Nle)", "experiment": "PBM 8-mer E-score (E-score (rank enrichment, -0.5 to 0.5)); higher = stronger preferential binding", "method": "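Protein binding microarray (universal PBM chip covering all 10-mers in fixed probe flanks) with chemically synthesized human Max(13-93) bHLH-LZ analogs (not full-length Max) bearing noncanonical residues (hArg, Tha, Aib, Nle at 65) and aromatic Cys staples. Read-out per 8-mer (and its reverse complement): E-score (rank-based enrichment, -0.5 to 0.5) and Z-score of median probe intensity.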", "values": [
      {"sequence": "GATATTAC", "PBM 8-mer E-score": "0.121 ± 0.015"},
      {"sequence": "ACCAATCT", "PBM 8-mer E-score": "-0.0171 ± 0.067"},
      {"sequence": "CTATGCCA", "PBM 8-mer E-score": "0.0539 ± 0.12"},
      {"sequence": "CGAACAGA", "PBM 8-mer E-score": "-0.107 ± 0.056"},
      {"sequence": "AACACATC", "PBM 8-mer E-score": "0.0883 ± 0.011"},
      {"sequence": "GTATAGTA", "PBM 8-mer E-score": "0.227 ± 0.0046"},
      {"sequence": "ACCGCGTG", "PBM 8-mer E-score": "0.294 ± 0.022"},
      {"sequence": "AAATGTGT", "PBM 8-mer E-score": "0.175 ± 0.1"},
      {"sequence": "AAAAGCTG", "PBM 8-mer E-score": "0.271 ± 0.081"},
      {"sequence": "CTCAAACA", "PBM 8-mer E-score": "0.079 ± 0.12"},
      {"sequence": "CCCTTTCG", "PBM 8-mer E-score": "-0.143 ± 0.066"},
      {"sequence": "GACATGGA", "PBM 8-mer E-score": "-0.0732 ± 0.1"},
      {"sequence": "GCATTAAC", "PBM 8-mer E-score": "0.0389 ± 0.091"},
      {"sequence": "TATTAATA", "PBM 8-mer E-score": "0.288 ± 0.051"},
      {"sequence": "CTATCTTC", "PBM 8-mer E-score": "0.137 ± 0.013"},
      {"sequence": "CTGCTGCC", "PBM 8-mer E-score": "-0.156 ± 0.007"},
      {"sequence": "ACACCGAT", "PBM 8-mer E-score": "-0.183 ± 0.16"},
      {"sequence": "TACATCAA", "PBM 8-mer E-score": "0.11 ± 0.093"},
      {"sequence": "GCTCCACA", "PBM 8-mer E-score": "-0.0777 ± 0.035"},
      {"sequence": "ATGATAGC", "PBM 8-mer E-score": "0.2152 ± 0.0016"},
      {"sequence": "ATTGGATA", "PBM 8-mer E-score": "-0.0183 ± 0.031"},
      {"sequence": "CTTTTATA", "PBM 8-mer E-score": "0.184 ± 0.01"},
      {"sequence": "CGTTATAG", "PBM 8-mer E-score": "0.262 ± 0.046"},
      {"sequence": "ATACTTTC", "PBM 8-mer E-score": "0.127 ± 0.013"},
      {"sequence": "CTCCATTC", "PBM 8-mer E-score": "0.102 ± 0.029"},
      {"sequence": "AGTTCACG", "PBM 8-mer E-score": "-0.107 ± 0.064"},
      {"sequence": "CAGTCACC", "PBM 8-mer E-score": "-0.064 ± 0.14"},
      {"sequence": "CTGTGAGC", "PBM 8-mer E-score": "-0.113 ± 0.058"},
      {"sequence": "GCCAAGAA", "PBM 8-mer E-score": "0.106 ± 0.011"},
      {"sequence": "AATTGATG", "PBM 8-mer E-score": "0.264 ± 0.051"},
      {"sequence": "CACACGCA", "PBM 8-mer E-score": "0.0877 ± 0.054"},
      {"sequence": "CAATCACG", "PBM 8-mer E-score": "0.288 ± 0.039"},
      {"sequence": "AAATTATG", "PBM 8-mer E-score": "0.211 ± 0.015"},
      {"sequence": "AGTATATG", "PBM 8-mer E-score": "0.145 ± 0.017"},
      {"sequence": "GTCGAGGA", "PBM 8-mer E-score": "-0.115 ± 0.0082"},
      {"sequence": "AACGTGAA", "PBM 8-mer E-score": "0.0196 ± 0.026"},
      {"sequence": "CATGCAAG", "PBM 8-mer E-score": "0.118 ± 0.015"},
      {"sequence": "AATATTGC", "PBM 8-mer E-score": "0.138 ± 0.076"},
      {"sequence": "CAGGCTTC", "PBM 8-mer E-score": "-0.0969 ± 0.0043"},
      {"sequence": "AAGTGTGA", "PBM 8-mer E-score": "0.0524 ± 0.053"},
      {"sequence": "CCACATGC", "PBM 8-mer E-score": "0.217 ± 0.057"},
      {"sequence": "ATTAATAC", "PBM 8-mer E-score": "0.266 ± 0.021"},
      {"sequence": "CACATACG", "PBM 8-mer E-score": "0.0977 ± 0.026"},
      {"sequence": "TGAAATCA", "PBM 8-mer E-score": "0.102 ± 0.042"},
      {"sequence": "GCTTGCAA", "PBM 8-mer E-score": "0.0886 ± 0.032"},
      {"sequence": "GGTAAACA", "PBM 8-mer E-score": "0.163 ± 0.037"},
      {"sequence": "AAATAAAA", "PBM 8-mer E-score": "0.252 ± 0.023"},
      {"sequence": "ACTCCATC", "PBM 8-mer E-score": "-0.129 ± 0.053"},
      {"sequence": "GACGGGGA", "PBM 8-mer E-score": "-0.043 ± 0.026"},
      {"sequence": "TCTAGCCA", "PBM 8-mer E-score": "-0.0192 ± 0.021"},
      {"sequence": "AAAGATAC", "PBM 8-mer E-score": "0.145 ± 0.05"},
      {"sequence": "AGGTCTGA", "PBM 8-mer E-score": "-0.112 ± 0.11"},
      {"sequence": "CGTTGGGA", "PBM 8-mer E-score": "-0.0152 ± 0.0038"},
      {"sequence": "CATATTAG", "PBM 8-mer E-score": "0.121 ± 0.053"},
      {"sequence": "ACACAAAA", "PBM 8-mer E-score": "0.208 ± 0.055"},
      {"sequence": "ACATATAA", "PBM 8-mer E-score": "0.336 ± 0.069"},
      {"sequence": "CATGTGGA", "PBM 8-mer E-score": "0.213 ± 0.054"},
      {"sequence": "TAGTTATA", "PBM 8-mer E-score": "0.288 ± 0.068"},
      {"sequence": "CAAAACGA", "PBM 8-mer E-score": "0.0111 ± 0.00023"},
      {"sequence": "CCCGCCCA", "PBM 8-mer E-score": "0.317 ± 0.073"},
      {"sequence": "AAAAGCAT", "PBM 8-mer E-score": "0.243 ± 0.018"},
      {"sequence": "TCATAGCA", "PBM 8-mer E-score": "0.108 ± 0.0018"},
      {"sequence": "CCCGGTCA", "PBM 8-mer E-score": "-0.139 ± 0.064"},
      {"sequence": "ACATGATA", "PBM 8-mer E-score": "0.197 ± 0.045"},
      {"sequence": "CAGATGTA", "PBM 8-mer E-score": "0.138 ± 0.011"},
      {"sequence": "AACGACCA", "PBM 8-mer E-score": "0.0599 ± 0.047"},
      {"sequence": "AATATGGA", "PBM 8-mer E-score": "0.156 ± 0.017"},
      {"sequence": "CGCCGTGA", "PBM 8-mer E-score": "-0.131 ± 0.031"},
      {"sequence": "GGTACCTA", "PBM 8-mer E-score": "-0.105 ± 0.16"},
      {"sequence": "GCAGAGCA", "PBM 8-mer E-score": "-0.187 ± 0.06"},
      {"sequence": "CCCAAGTC", "PBM 8-mer E-score": "-0.185 ± 0.0086"},
      {"sequence": "ACGTGACA", "PBM 8-mer E-score": "0.312 ± 0.043"},
      {"sequence": "AAGTCTTC", "PBM 8-mer E-score": "0.0741 ± 0.052"},
      {"sequence": "GACGCCAC", "PBM 8-mer E-score": "-0.137 ± 0.094"},
      {"sequence": "CCAGCTAC", "PBM 8-mer E-score": "-0.139 ± 0.0043"},
      {"sequence": "GTGAGTGA", "PBM 8-mer E-score": "-0.073 ± 0.17"},
      {"sequence": "GATAGTAC", "PBM 8-mer E-score": "0.0698 ± 0.03"},
      {"sequence": "ATTAAACG", "PBM 8-mer E-score": "0.287 ± 0.003"},
      {"sequence": "CACGTGCC", "PBM 8-mer E-score": "0.419 ± 0.076"},
      {"sequence": "TGTGGTAA", "PBM 8-mer E-score": "0.244 ± 0.067"},
      {"sequence": "ATGGTAAC", "PBM 8-mer E-score": "0.26 ± 0.046"},
      {"sequence": "CTGTGTGA", "PBM 8-mer E-score": "0.134 ± 0.012"},
      {"sequence": "ACGTGTTC", "PBM 8-mer E-score": "0.292 ± 0.0076"},
      {"sequence": "TCAGTAAA", "PBM 8-mer E-score": "0.013 ± 0.12"},
      {"sequence": "GCCTCGAC", "PBM 8-mer E-score": "-0.225 ± 0.022"},
      {"sequence": "AATTAATT", "PBM 8-mer E-score": "0.213 ± 0.015"}
    ]}
  ]
}
